The source of these data is PubChem BioAssay (NCATS).

Results filed as inconclusive are left out. Unmarked numbers belong to inactive results. The source made the active and inactive calls. Calls follow the shape of the dose curve; as a rule, active = well fitted inhibition curve with a large enough effect; inconclusive = small, poorly fitted or top-dose-only effect; inactive = flat fitted curve, though single readings scatter.

The target of the assay is Phospholipid hydroperoxide glutathione peroxidase GPX4 (Homo sapiens) (UniProt P36969). The assay can be described thus: Primary qHTS Assay for Inhibitors of Recombinant Selenoprotein Glutathione Peroxidase 4 (GPX4) (AID 1845192). Also: nearly all actives have a fitted effect of over 65% in size. As to conditions: recombinant GPX4, GR-coupled NADPH fluorescence, 15 min; series mostly up to 50 µM; activity change, negative = inhibition: at the top concentration. The source says: Assay Provider: Elias S.J. Arner MD PhD.
Chain of Phospholipid hydroperoxide glutathione peroxidase GPX4 (Homo sapiens) (P36969 whole entry, looked up): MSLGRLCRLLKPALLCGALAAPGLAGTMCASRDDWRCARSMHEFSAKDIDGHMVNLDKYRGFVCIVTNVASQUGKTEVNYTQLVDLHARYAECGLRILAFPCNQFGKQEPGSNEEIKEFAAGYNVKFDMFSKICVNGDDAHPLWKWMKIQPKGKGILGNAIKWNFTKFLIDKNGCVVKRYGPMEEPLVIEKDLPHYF
Department of Medical Biochemistry and Biophysics
Karolinska Institutet, Solna, Stockholm, Sweden
Selenoprotein glutathione peroxidases (GPX), like the ubiquitously expressed GPX1 and the ferroptosis modulator GPX4, enact their antioxidant activities by reducing hydroperoxides using glutathione. […] GPX1 and GPX4 inhibitors have thus shown promise as anti-cancer agents. Existing inhibitors are often promiscuous, or modulate GPX activity only indirectly, so novel direct inhibitors identified through screening against GPX1 and GPX4 could be valuable. Here, we developed optimized glutathione reductase (GR)-coupled GPX assays for the biochemical high-throughput screen (HTS) of almost 12,000 compounds with known mechanisms of action. Initial hits were triaged using a GR counter-screen, assessed for isoform specificity using a separate GPX2 assay, and were assessed for general selenocysteine-targeting activity using a thioredoxin reductase (TXNRD1) assay. With this suite of assays, we identified novel GPX1/GPX2- and GPX4-specific inhibitors and can here present a validated pipeline for future discovery research for selenoprotein-targeting agents.
SEQUENCE No. (e.g., 1, 2, 3, etc.); […] (e.g., Cells, Incubation, Reagent, etc.); VALUE; DESCRIPTION.
1; Reagent 1; 3 uL; 333.33 nM GPx4 enzyme or no enzyme control in 1536-well, black, solid Greiner assay plate.
2; Compound; 25 nL; Kalypsis pin tool (Wako USA) equipped with a 1536-well pin head.
3; Incubation; 30 min; room temperature.
4; Reagent 2; 1 uL; 500 nM GR, 5 mM GSH, 2.5 mM NADPH solution
5; Reagent 3; 1 uL; 2.5 mM CHP in 50% EtOH.
6; Detection; Fluorescence; ViewLux microplate reader, excitation 340 nm and emission 450 nm.
7; Incubation; 15 min; room temperature.
8; Detection; Fluorescence; ViewLux microplate reader, excitation 340 nm and emission 450 nm.
NOTES (numbers refer to Sequence numbers above)
1. 3 µL of 333.33 nM GPX4 and 0.016% BSA in assay buffer (50 mM Tris-HCl, 2 mM EDTA (pH 7.5), 150 mM NaCl) was added to columns 3-48 of 1536-well plates using a BioRAPTR Flying Reagent Dispenser (Let's Go Robotics (LGR), Carlsbad, CA). A no-enzyme control (0.01% BSA in TES assay buffer) was added to columns 1-2.
2. 25 nL, library and DMSO controls were added to each well with a pin tool (Kalypsys).
3. The assay plates were incubated for 30 minutes at room temperature.
4. 1 µL of master mix (500 nM glutathione reductase (GR), 5 mM reduced glutathione (GSH), 2.5 mM NADPH in assay buffer) was added.
5. 1 µL of cumene hydroperoxide (CHP) ([2.5 mM] in 50% EtOH) was then added within 5 minutes to initiate the reaction. Final concentrations were: 200 nM GPX4, 1 mM GSH, 0.5 mM CHP, 0.5 mM NADPH, 100 nM GR, 0.01% BSA.
6. Initial fluorescence readout (t=0) at 340/450 nm was measured using a ViewLux multimodal detector (PerkinElmer, Waltham, MA).
8. Endpoint fluorescence readout (t=15) at 340/450 nm was measured 15 min after room temperature incubation.
`CNC(=O)c1ccccc1Nc1nc(Nc2ccc3c(c2OC)CCC[C@@H](N2CCN(CCO)CC2)C3)ncc1Cl`: the “activity change, negative = inhibition” value is 1.49%.

Turning to `C=C(C)C1CCC(C)C12CC(O)C1(C)OC1C2OC(=O)C(N)CCC(=O)O` (stereo not given), the “activity change, negative = inhibition” value was -6.34% [at 27.8 µM].

For `FC(F)(F)c1ccc(Nc2nc(-c3c(C(F)(F)F)nc4ccccn34)cs2)cc1`, the “activity change, negative = inhibition” value was 0.402%.

Turning to `CC(=O)OC1CC2C3(C)CCC(OC(=O)CC(=O)O)C(C)(C)C3CCC2(C)C2(C)CCC(C3(C)CCC(=O)O3)C12` (stereo not given), the “activity change, negative = inhibition” value was -17.3% [at 27.8 µM].

With `CC(=O)OC[C@@]12C(=O)C[C@@H](C)[C@]3(C[C@@H](c4ccoc4)O[C@H]3OC(C)=O)[C@H]1CCC[C@]21CO1`, the “activity change, negative = inhibition” value was -16.4% [at 27.8 µM].

As for `CN[C@@H]1[C@H](O[C@H]2[C@H](O[C@@H]3[C@@H](O)[C@H](O)[C@@H](N=C(N)N)[C@H](O)[C@H]3N=C(N)N)O[C@@H](C)[C@]2(O)C=O)O[C@@H](CO)[C@H](O)[C@H]1O`, the Potency result is “inactive”.

On to `COc1ccc(CC2C(=O)NC(C)C(=O)N(C)C3Cc4ccc(cc4)Oc4cc(ccc4OC4OC(CO)C(O)C(O)C4O)CC(C(=O)NC(C)C(=O)NC(C)C(=O)N2C)N(C)C3=O)cc1` (stereo not given), for which the “outcome” value is “inactive [at 15.3 µM]”.

Take `COC(=O)c1cc(OC)c(O[C@@H]2O[C@@H](C)[C@H](O)[C@@H](O)[C@H]2O)c(OC)c1`: the “outcome” value is “inactive [at 27.8 µM]”.

For `CC(C)c1cc2c(c(O)c1O)[C@@]13CCCC(C)(C)[C@@H]1[C@H](OC3=O)C2=O`, the “activity change, negative = inhibition” value is -18.8% [at 27.8 µM].

With `C/C=C/C=C/C(O)=C1\C(=O)[C@]2(C)C3C(C(=O)CC/C=C/C)=C(O)C4(C)C1[C@]1(C)O[C@@]4(O)[C@@]3(C)O[C@@]12O`, the “activity change, negative = inhibition” value is -22.6% [at 27.8 µM].

Take `O=[N+]([O-])c1cn2c(n1)OCC(OCc1ccc(OC(F)(F)F)cc1)C2` (stereo not given): the “activity change, negative = inhibition” value is 1.7%.

Take `C=CC1(C)CC(OC(=O)/C(C)=C\COC(C)=O)C(C(=C)C(=O)O)C(O)C1C(=C)CO` (stereo not given): the “outcome” value is “inactive [at 27.8 µM]”.

In the case of `C[C@H]1CC[C@@]2(OC1)O[C@H]1CC3C4CC[C@H]5C[C@@H](O)[C@H](O)C[C@]5(C)C4=CC(=O)[C@]3(C)[C@H]1[C@@H]2C` (stereo not given in full), the “activity change, negative = inhibition” value is -3.1% [at 27.8 µM].

`CCC(O)(C(=O)OCc1ccccc1NC(=O)CCC(=O)O)C(C)O` (stereo not given): the “activity change, negative = inhibition” value was -6.61% [at 27.8 µM].

In the case of `CC1(C)CC2=C3C=CC4C5(C)CCC(O)C(C)(C)C5CCC4(C)C3(C)CCC2(C)C(O)C1` (stereo not given), the “activity change, negative = inhibition” value is -9.81% [at 27.8 µM].

As for `CCC1C(=O)OC23C=C[C@@H]4C(C(=O)O)=CO[C@H](O[C@@H]12)[C@@H]43` (stereo not given in full), the “activity change, negative = inhibition” value was 2.98%.

Turning to `COc1cc(Nc2nc3c(s2)CCCC3c2ccc(F)cc2)ccc1-n1cnc(C)c1` (stereo not given), the “activity change, negative = inhibition” value was -20.3%.

For the molecule `O=C(/C=C\n1cnc(-c2cc(C(F)(F)F)cc(C(F)(F)F)c2)n1)N1CC(F)(F)C1`, the “activity change, negative = inhibition” value is 5.76%.

For the molecule `N#Cc1cc(F)cc(-c2nc(-c3ccccn3)no2)c1`, the “activity change, negative = inhibition” value was 16.6%.

For the molecule `O=C(Nc1ccc(S(=O)(=O)Nc2ccccc2Cl)c(Cl)c1)c1ccccn1`, the “activity change, negative = inhibition” value was 1.74%.

On to `C=C1C(=O)OC2/C=C(\CO)CC/C=C(\C=O)CC(OC(=O)CC(C)C)C12` (stereo not given), for which the “activity change, negative = inhibition” value was 3.21% [at 27.8 µM].

`OC[C@H]1O[C@@H](OCCc2ccc(O)cc2)[C@H](O[C@@H]2OC[C@](O)(CO)[C@H]2O)[C@@H](O)[C@@H]1O`: the “outcome” value is “inactive [at 27.8 µM]”.

Regarding `C=C1CC[C@H]2[C@@](C)(CCC(O)[C@@]2(C)CO)[C@@H]1CCC1=CCOC1=O` (stereo not given in full), the “activity change, negative = inhibition” value is -18.7% [at 27.8 µM].

On to `CC(=O)OCC1(O)CCC2C(COC3OC(CO)C(O)C(O)C3OC(=O)/C=C/c3ccc(O)cc3)=COC(OC(=O)CC(C)C)C21` (stereo not given), for which the “activity change, negative = inhibition” value is -6.27% [at 15.3 µM].

For `CC1(C)CCCC2(C)C1CC(=O)C13CC(CCC12)C(O)(CO)C3` (stereo not given), the “activity change, negative = inhibition” value is -14.6% [at 27.8 µM].

Take `C=CC(C)(C)C12C=C(OC)C(=O)N3C(C(C)C)C(=O)NC31N(OC)c1ccccc12` (stereo not given): the “activity change, negative = inhibition” value is -10.6% [at 27.8 µM].

On to `Cn1cc(-c2ccc3nnc(Sc4ccc5nn(C)cc5c4)n3n2)cn1`, for which the outcome was inactive.

In the case of `C=C[C@]1(C)C[C@H](O)[C@@H]2[C@H](OC(=O)[C@@H]2C)C1/C(C)=C/O[C@@H]1O[C@H](CO)[C@@H](O)[C@H](O)[C@H]1O` (stereo not given in full), the “activity change, negative = inhibition” value is -2.23% [at 27.8 µM].

On to `CC1C=CC2CCCCC2C1CCC1CC(O)CC(=O)O1` (stereo not given), for which the “activity change, negative = inhibition” value is -10.1%.

Consider `CCN(Cc1cccnc1)C(=O)CN(c1ccc(OC)nc1)S(=O)(=O)c1ccccc1C`, for which the “activity change, negative = inhibition” value is -1.86%.

On to `Cc1cc(O)c(-c2ccc([C@@H](C)CN(C)C)cc2)c2c1[nH]c(=O)c1sccc12`, for which the “activity change, negative = inhibition” value was 2%.

Regarding `CN(C)C/C=C/C(=O)Nc1cc2c(Nc3ccc(F)c(Cl)c3)ncnc2cc1OC1CCOC1` (stereo not given), the “activity change, negative = inhibition” value is 0.226%.

As for `CC(C)(C)c1cc(Br)cc([C@H](CC(=O)O)NC(=O)CNC(=O)c2cc(O)cc(NC3=NCC(O)CN3)c2)c1` (stereo not given in full), the “activity change, negative = inhibition” value was 9.82%.

For the molecule `CN1CCN(C(=O)c2ccc3cc(CCNc4ncnc5ccc(C#N)cc45)ccc3c2)CC1`, the “activity change, negative = inhibition” value was -11.6%.

Consider `CC(=O)O[C@@H]1[C@@H](OC(=O)/C=C/c2ccccc2)[C@@H](OC(C)=O)[C@H](O[C@H]2[C@@H]3C=CO[C@@H](O[C@@H]4O[C@H](CO)[C@@H](O)[C@H](O)[C@H]4O)[C@@H]3[C@@]3(CO)O[C@@H]23)O[C@H]1C`, for which the “activity change, negative = inhibition” value was -4.52% [at 15.3 µM].

For the molecule `CC(Cc1cc2c(c(C(N)=O)c1)N(CCCO)CC2)NCCOc1ccccc1OCC(F)(F)F` (stereo not given), the “activity change, negative = inhibition” value is -4.14%.

As to `CCNC(=O)C1OC(n2cnc3c(N)nc(NCCc4ccc(CCC(=O)O)cc4)nc32)C(O)C1O` (stereo not given), the “activity change, negative = inhibition” value was 10.2%.

`CC(C)[N+]1(C)C2CCC1CC(OC(=O)C(CO)c1ccccc1)C2` (stereo not given): the “activity change, negative = inhibition” value was -3.51%.

As for `CC1C(=O)CC2C3CCC(C(=O)O)C12CC3(C)CO` (stereo not given), the “activity change, negative = inhibition” value was -17.9%.

With `CC(C)S(=O)(=O)N[C@H]1CCOC[C@@H]1c1ccc(-c2ccc(C#N)s2)cc1`, the “activity change, negative = inhibition” value is -3.64%.
